Records with an inconclusive call do not appear. Activity calls are given as the source filed them. Calls come from the whole dose curve; as a rule, active = well fitted curve in the direction sought with a large enough effect; inconclusive = small, poorly fitted or top-dose-only effect, or effect the other way, or another doubt; inactive = no such curve, though single readings can be large or run the other way.
These molecules were tested against Pyruvate kinase PKLR (Homo sapiens) (UniProt P30613) (assay: Secondary LDH Assay for Activators of Human Liver Pyruvate Kinase: for Probe SAR). Conditions: purified hPK-L, LDH-coupled NADH fluorescence kinetic; series mostly up to 58.2 µM.
Outline: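 Kinetic LDH-coupled read-out: NADH fluorescence loss followed every 30 s for 3–6 min gave initial rates. Reaction: 10 nM human liver PK, 0.1 mM PEP, 4 mM ADP, 0.2 mM NADH, 50 mM Tris-Cl pH 8.0; activation normalised to fructose-bis-phosphate.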

Sequence of Pyruvate kinase PKLR (Homo sapiens) (P30613 whole entry, looked up): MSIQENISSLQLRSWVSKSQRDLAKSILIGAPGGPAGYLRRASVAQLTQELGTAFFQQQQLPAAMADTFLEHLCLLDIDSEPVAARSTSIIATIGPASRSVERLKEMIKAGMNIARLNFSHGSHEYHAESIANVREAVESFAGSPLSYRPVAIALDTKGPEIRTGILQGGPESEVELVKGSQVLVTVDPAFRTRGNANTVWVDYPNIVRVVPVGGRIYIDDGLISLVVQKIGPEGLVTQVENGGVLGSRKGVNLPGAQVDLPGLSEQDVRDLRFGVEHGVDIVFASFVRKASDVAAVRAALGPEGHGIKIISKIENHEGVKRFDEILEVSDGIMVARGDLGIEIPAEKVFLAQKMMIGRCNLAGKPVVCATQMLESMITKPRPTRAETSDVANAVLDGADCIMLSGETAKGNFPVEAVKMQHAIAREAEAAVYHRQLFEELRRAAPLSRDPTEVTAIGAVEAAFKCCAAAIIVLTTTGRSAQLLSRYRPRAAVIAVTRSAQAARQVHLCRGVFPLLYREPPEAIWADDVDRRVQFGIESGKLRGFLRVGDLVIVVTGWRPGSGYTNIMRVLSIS

outcome, inactive:
CSc1cc2c(s1)c1cnn(Cc3cccc(N)c3)c(=O)c1n2C
O=S(=O)(c1ccc2c(c1)OCCO2)N1CCN(S(=O)(=O)c2c(F)cccc2F)CC1
Cc1ccc(OC2=NS(=O)(=O)c3ccccc32)cc1
Cc1ccc(NS(=O)(=O)c2ccc3[nH]c(=O)[nH]c3c2)cc1C
O=C1CCc2cc(S(=O)(=O)Nc3cccc(-c4ccccc4)c3)ccc2N1
Cc1ccc(NS(=O)(=O)c2cc3c(cc2N2CCC2)NC(=O)CC3)cc1C
Cc1ccc(NS(=O)(=O)c2ccc3c(c2)CCC(=O)N3)cc1Cl
COc1ccccc1NS(=O)(=O)c1ccc2c(c1)CCC(=O)N2
CCCCN1C(=O)c2ccccc2C1=O
O=C1CCc2cc(S(=O)(=O)NCc3ccccc3)ccc2N1
Cc1cccc(OC2=NS(=O)(=O)c3ccccc32)c1
O=C1CCc2cc(S(=O)(=O)Nc3ccncc3)ccc2N1
O=C1CCc2cc(S(=O)(=O)Nc3ccc(Cl)c(Cl)c3)c(F)cc2N1
Cc1ccc(NS(=O)(=O)c2ccc3c(c2)C(Cl)(Cl)C(=O)N3)cc1C
Cc1ccc(NS(=O)(=O)c2ccc3c(ccn3C)c2)cc1C
COc1cccc(Cn2ncc3c4sc(SC)cc4n(C)c3c2=O)c1
Cc1ccc(NS(=O)(=O)c2cc3c(cc2Cl)NC(=O)CO3)cc1C
Cc1ccc(NS(=O)(=O)c2cc3c(cc2N(C)C)NC(=O)CC3)cc1C
Cc1ccc(NS(=O)(=O)c2cc3c(cc2Cl)CCC(=O)N3)cc1C
CN(C)c1cccc(S(=O)(=O)N2CCCN(S(=O)(=O)c3ccc4c(c3)OCCO4)CC2)c1
Cc1ccccc1Nc1c(-c2ccc(Cl)s2)nc2ccccn12
O=C1CCc2cc(S(=O)(=O)Nc3ccc4ncccc4c3)ccc2N1
O=C1CCc2cc(S(=O)(=O)Nc3cccnc3)ccc2N1
N#Cc1cccc(NS(=O)(=O)c2ccc3c(c2)CCC(=O)N3)c1

Reference: PubChem BioAssay AID2625 (National Center for Advancing Translational Sciences (NCATS), 2010)
